# System: Mel-DCC-11-R
# Experiment: cell viability relative to DMSO control (fraction of DMSO control); higher = less cytotoxic, active = 0.8 or less
# Details: 1 µM; 120 h; vemurafenib co-treatment 8 µM
# In short: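 Three cell types were screened against 315 approved anti-cancer drugs from TargetMol, acoustically pre-spotted in 384-well plates at 1 µM in duplicate over 120 h: NHEM-hTERT immortalized melanocytes (2500/well), patient-derived Mel-DCC-11 and its resistant subline Mel-DCC-11-R (both 1500/well), all in 40 µl per well. The subline was tested alone and with 8 µM of its selecting drug. Viability, measured by luminescence, was normalised to vehicle controls and averaged across duplicates, with ATPlite 1step as the readout.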
row,Compound,cell viability
1,CC(C)(S)[C@@H](N)C(=O)O [Artamine],1.25 (inactive)
2,CCS(=O)(=O)N1CC(CC#N)(n2cc(-c3ncnc4[nH]ccc34)cn2)C1 [Baricitinib],1.22 (inactive)
3,CCc1cc2c(cc1N1CCC(N3CCOCC3)CC1)C(C)(C)c1[nH]c3cc(C#N)ccc3c1C2=O [Alectinib],0.888 (inactive)
4,CS(=O)(=O)O.Cc1ccc(NC(=O)c2ccc(CN3CCN(C)CC3)cc2)cc1Nc1nccc(-c2cccnc2)n1 [Imatinib Mesylate],1.1 (inactive)
5,COC(=O)N[C@H](C(=O)N1CC2(CC2)C[C@H]1c1ncc(-c2ccc3c(c2)C(F)(F)c2cc(-c4ccc5nc([C@@H]6[C@H]7CC[C@H](C7)N6C(=O)[C@@H](NC(=O)OC)C(C)C)[nH]c5c4)ccc2-3)[nH]1)C(C)C [Ledipasvir],0.51 (active)
6,CC(C)C[C@H](NC(=O)[C@@H](O)[C@H](N)Cc1ccccc1)C(=O)O [Ubenimex],0.942 (inactive)
7,Cl.NNc1nncc2ccccc12 [Hydralazine hydrochloride],1.19 (inactive)
8,Nc1c2ccccc2nc2ccccc12 [Aminacrine],1.2 (inactive)
9,CC(=O)c1c(C)c2cnc(Nc3ccc(N4CCNCC4)cn3)nc2n(C2CCCC2)c1=O [Palbociclib],1.15 (inactive)
10,C[C@@H](Oc1cc(-c2cnn(C3CCNCC3)c2)cnc1N)c1c(Cl)ccc(F)c1Cl [Crizotinib],0.825 (inactive)
11,CCc1ccc(CCOc2ccc(CC3SC(=O)NC3=O)cc2)nc1.Cl (stereo unspecified) [Pioglitazone hydrochloride],1.18 (inactive)

# From the supplement of paper PMC12808144
